Measured values as given in the supplement of paper PMC10849652.
About 8,800 targets were measured; listed, in parts, are those with a hit and a random draw of the rest. About 0.5% of all pairs of compound and target were hits.

compound: O=C(O)c1ccc2c(c1)nc(Nc1cccc(Cl)c1)c1ccncc12 [silmitasertib]; assay: log2 fold change, soluble protein after heating vs DMSO (PISA); higher = thermal stabilisation; K562 lysate, 10 uM; active = over 0.2 and 3.5 SD of the protein, either way, in both replicates (recomputed)
How it was run: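 A 30 min treatment with 10 μM compound was applied to crude K562 extract at 1 mg/mL protein in PBS pH 7.4 with 1 mM MgCl2. Heating for 3 min spanned 48°C-58°C, after which aliquots were pooled, adjusted to 0.5% NP-40 at 4°C and spun at 21,000xg for 90 min. TMTpro 16plex LC-MS/MS of the supernatant, with channel sums equalised, gave values recorded as log-two fold change in thermal stability against solvent controls, from duplicates.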

Chain of UniProt P51825 (P51825 whole entry, looked up): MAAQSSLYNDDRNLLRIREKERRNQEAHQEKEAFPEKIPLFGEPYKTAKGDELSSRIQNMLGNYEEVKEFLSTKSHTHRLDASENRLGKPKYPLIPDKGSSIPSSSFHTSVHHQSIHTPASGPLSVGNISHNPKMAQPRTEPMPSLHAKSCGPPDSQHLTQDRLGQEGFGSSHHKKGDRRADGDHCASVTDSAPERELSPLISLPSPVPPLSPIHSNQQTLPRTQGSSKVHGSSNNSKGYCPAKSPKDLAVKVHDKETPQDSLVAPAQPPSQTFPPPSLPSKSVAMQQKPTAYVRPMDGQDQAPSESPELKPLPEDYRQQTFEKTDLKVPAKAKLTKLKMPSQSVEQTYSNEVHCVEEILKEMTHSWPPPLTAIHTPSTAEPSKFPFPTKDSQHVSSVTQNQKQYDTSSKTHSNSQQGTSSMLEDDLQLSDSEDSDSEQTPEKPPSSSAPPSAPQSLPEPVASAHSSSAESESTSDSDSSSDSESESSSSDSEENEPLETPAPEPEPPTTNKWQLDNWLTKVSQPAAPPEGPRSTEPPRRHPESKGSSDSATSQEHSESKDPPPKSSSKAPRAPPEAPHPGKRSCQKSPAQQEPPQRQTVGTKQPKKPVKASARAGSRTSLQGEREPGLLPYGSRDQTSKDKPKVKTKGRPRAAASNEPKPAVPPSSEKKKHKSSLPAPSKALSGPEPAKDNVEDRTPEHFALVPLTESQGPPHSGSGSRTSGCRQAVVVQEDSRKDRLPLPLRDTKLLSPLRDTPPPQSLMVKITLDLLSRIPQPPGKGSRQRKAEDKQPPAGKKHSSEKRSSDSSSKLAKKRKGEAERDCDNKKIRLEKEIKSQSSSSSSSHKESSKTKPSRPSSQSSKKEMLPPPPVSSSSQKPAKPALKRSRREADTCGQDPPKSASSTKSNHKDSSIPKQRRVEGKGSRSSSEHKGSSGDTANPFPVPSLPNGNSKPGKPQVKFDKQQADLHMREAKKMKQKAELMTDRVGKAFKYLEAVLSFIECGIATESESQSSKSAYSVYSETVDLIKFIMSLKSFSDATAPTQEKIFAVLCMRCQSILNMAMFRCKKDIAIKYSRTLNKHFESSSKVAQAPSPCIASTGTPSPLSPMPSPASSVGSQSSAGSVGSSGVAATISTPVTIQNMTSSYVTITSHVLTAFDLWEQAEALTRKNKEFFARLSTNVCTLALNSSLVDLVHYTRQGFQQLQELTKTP
Chain of UniProt Q8NFV4 (Q8NFV4 whole entry, looked up): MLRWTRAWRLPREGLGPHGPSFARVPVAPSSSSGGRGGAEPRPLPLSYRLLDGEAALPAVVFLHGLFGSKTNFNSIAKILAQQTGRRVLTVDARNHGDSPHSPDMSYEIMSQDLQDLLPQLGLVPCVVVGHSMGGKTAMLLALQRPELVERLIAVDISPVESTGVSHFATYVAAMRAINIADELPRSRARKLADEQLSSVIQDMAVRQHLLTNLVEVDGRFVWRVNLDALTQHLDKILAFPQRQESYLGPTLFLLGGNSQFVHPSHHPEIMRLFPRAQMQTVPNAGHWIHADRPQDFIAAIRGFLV
Chain of UniProt Q5VST6 (Q5VST6 whole entry, looked up): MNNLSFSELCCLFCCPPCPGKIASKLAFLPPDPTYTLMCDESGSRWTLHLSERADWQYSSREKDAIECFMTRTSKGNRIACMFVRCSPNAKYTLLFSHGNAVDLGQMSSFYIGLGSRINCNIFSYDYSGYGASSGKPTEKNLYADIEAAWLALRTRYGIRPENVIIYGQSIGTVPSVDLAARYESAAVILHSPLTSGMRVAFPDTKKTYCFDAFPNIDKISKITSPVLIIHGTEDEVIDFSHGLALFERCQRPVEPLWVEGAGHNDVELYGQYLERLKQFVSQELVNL
Chain of UniProt P04083 (P04083 whole entry, looked up): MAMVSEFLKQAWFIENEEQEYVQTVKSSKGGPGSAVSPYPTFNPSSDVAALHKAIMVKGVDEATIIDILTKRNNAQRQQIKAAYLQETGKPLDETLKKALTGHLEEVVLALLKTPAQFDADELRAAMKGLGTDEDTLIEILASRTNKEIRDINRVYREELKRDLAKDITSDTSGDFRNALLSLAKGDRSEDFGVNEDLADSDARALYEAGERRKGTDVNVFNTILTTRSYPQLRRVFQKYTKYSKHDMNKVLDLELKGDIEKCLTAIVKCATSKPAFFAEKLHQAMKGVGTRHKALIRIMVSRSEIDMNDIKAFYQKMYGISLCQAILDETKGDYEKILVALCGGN
Chain of UniProt Q99943 (Q99943 whole entry, looked up): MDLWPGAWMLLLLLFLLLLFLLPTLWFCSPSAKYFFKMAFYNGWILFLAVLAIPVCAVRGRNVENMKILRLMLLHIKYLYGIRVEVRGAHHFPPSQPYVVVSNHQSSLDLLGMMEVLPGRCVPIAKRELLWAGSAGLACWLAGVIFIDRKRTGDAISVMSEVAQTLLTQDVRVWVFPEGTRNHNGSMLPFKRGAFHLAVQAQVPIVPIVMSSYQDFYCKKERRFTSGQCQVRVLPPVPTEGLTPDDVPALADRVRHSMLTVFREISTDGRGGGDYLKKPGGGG
Chain of UniProt Q9BR61 (Q9BR61 whole entry, looked up): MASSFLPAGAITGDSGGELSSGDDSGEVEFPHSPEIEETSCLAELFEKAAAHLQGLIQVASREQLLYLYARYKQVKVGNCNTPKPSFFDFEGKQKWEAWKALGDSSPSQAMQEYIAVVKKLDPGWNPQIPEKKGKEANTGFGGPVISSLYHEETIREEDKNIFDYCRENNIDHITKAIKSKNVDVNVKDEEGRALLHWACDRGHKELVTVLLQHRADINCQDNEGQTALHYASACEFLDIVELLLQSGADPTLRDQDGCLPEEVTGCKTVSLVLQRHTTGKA
Chain of UniProt Q9UKA4 (Q9UKA4 whole entry, looked up): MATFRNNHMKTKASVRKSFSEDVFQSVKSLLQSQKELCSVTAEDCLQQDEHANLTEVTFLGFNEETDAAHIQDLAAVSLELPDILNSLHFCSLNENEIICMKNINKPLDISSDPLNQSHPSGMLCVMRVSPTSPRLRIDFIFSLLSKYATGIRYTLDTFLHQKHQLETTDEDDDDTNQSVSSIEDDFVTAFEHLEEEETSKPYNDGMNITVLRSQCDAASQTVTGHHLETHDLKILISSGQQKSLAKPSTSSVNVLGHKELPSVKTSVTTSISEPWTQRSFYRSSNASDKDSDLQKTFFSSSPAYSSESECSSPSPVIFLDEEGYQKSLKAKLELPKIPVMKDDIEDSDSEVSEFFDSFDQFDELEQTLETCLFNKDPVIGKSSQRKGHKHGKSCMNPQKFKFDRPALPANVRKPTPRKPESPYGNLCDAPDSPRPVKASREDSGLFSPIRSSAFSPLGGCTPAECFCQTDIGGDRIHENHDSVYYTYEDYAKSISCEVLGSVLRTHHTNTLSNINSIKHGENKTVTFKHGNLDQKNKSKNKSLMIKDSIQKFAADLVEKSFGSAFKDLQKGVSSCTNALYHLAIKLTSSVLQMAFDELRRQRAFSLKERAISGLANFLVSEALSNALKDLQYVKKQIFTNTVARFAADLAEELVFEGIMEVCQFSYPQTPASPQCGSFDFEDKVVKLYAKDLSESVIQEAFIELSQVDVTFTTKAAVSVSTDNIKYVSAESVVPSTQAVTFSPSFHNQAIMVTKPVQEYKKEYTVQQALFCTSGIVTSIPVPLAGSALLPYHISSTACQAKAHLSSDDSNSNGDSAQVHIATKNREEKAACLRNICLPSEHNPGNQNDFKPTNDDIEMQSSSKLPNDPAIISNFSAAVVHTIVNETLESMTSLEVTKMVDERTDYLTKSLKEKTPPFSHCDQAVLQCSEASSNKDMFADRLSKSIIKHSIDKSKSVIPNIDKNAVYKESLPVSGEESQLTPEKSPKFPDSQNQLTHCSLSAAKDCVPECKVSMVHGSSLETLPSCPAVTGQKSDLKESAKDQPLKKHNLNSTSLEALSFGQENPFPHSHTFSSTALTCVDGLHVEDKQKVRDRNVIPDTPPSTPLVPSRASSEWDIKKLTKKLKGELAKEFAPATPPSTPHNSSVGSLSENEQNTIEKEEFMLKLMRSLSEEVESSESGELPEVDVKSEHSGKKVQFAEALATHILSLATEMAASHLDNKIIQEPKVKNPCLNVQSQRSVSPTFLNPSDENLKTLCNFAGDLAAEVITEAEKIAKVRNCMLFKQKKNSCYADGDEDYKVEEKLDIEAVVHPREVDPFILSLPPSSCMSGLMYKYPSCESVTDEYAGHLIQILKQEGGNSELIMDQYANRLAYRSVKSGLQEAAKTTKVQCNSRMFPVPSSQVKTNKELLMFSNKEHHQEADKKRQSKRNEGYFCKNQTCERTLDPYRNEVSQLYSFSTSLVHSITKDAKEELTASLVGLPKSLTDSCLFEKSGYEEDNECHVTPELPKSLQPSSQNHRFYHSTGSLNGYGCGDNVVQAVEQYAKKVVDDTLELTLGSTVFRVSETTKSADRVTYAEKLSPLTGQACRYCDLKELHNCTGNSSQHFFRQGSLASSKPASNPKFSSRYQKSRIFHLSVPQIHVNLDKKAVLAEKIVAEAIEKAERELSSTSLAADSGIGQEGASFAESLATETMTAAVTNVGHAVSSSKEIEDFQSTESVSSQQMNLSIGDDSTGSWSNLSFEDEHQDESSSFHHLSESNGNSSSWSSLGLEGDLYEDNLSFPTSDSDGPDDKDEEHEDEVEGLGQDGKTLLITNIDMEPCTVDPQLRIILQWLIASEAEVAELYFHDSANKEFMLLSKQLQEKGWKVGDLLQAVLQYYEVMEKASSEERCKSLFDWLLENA
Chain of UniProt Q562R1 (Q562R1 whole entry, looked up): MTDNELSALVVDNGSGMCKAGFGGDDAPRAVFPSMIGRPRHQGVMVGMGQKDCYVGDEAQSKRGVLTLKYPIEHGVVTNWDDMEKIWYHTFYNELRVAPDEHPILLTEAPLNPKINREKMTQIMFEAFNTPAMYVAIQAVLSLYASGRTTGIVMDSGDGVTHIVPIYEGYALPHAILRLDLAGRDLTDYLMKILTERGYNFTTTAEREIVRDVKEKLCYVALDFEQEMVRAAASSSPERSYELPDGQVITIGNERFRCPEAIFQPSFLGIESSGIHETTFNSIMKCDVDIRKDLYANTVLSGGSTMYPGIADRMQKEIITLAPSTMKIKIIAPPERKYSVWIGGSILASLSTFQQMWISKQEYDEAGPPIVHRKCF

log2 fold change, inactive:
AIMP1 isoform 2 (UniProt Q12904) 0.02
AMDHD2 isoform 3 (UniProt Q9Y303) -0.004
ANXA11 (UniProt P50995) 0.044
ALDH5A1 isoform 2 (UniProt P51649) -0.005
AKAP11 (UniProt Q9UKA4) 0.019
ANP32A (UniProt P39687) 0.063
APAF1 (UniProt O14727) 0.032
AKR1B1 (UniProt P15121) -0.004
ANXA1 (UniProt P04083) -0.007
ANXA5 (UniProt P08758) 0.021
ALDH18A1 (UniProt P54886) 0.023
ABHD17B (UniProt Q5VST6) -0.021
ARHGAP6 (UniProt O43182) 0.089
ARHGEF1 (UniProt M0QZR4) 0.023
AFF1 isoform 2 (UniProt P51825) -0.046
AGPAT1 (UniProt Q99943) 0.106
ANKRD52 (UniProt Q8NB46) 0.063
ACBD6 (UniProt Q9BR61) 0.003
ASPH (UniProt Q12797) -0.008
AKR1C2 (UniProt P52895) -0.011
AK2 (UniProt P54819) 0.007
ACTBL2 (UniProt Q562R1) 0.039
ABCF3 (UniProt Q9NUQ8) 0.033
ABL2 (UniProt P42684) 0.073
ABL1 isoform 2 (UniProt P00519) -0.019
AMPD3 isoform 4 (UniProt Q01432) -0.005
ALDH2 (UniProt P05091) 0.009
AGL (UniProt P35573) 0.035
AGO4 (UniProt Q9HCK5) -0.018
ABHD16A (UniProt O95870) -0.1
ANKRD40 (UniProt Q6AI12) -0.088
AK4 (UniProt P27144) -0.008
ACADS (UniProt P16219) -0.089
AGTPBP1 (UniProt Q9UPW5) -0.012

log2 fold change, active:
ABHD11 (UniProt Q8NFV4) 0.324
